# Results from article PMC10726135, “HNF4α isoforms regulate the circadian balance between carbohydrate and lipid metabolism in the liver”.
# In all, about 18,000 sequences were measured (“log2 normalized intensity”: median about 0.39, highest 2% from about 6.6 on). Only a selection was taken, and the highest values are over-represented in it overall.
# Target: T1, HNF4alpha2 (COS-7 nuclear extract) (Homo sapiens, UniProt P41235 1-474)
# T1 sequence: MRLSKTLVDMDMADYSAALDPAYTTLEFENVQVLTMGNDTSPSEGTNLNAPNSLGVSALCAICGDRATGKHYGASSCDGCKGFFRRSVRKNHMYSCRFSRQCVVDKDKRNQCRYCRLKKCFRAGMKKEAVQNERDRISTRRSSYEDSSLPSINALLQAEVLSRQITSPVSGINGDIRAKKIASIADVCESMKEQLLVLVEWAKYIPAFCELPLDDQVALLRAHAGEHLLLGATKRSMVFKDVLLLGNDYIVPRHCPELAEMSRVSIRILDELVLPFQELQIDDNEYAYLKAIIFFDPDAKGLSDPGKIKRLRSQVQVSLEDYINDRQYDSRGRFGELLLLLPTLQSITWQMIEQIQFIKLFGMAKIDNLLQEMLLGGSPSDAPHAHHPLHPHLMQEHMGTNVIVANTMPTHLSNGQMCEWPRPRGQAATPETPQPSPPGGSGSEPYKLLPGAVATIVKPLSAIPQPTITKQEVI
# Test: protein-binding microarray; COS-7 nuclear extract on double-stranded Agilent 4x180k PBM; binding buffer, salt, pH and temperature not given in the material; high values mean tight binding
# Settings: chain copies: 2; label: 3' end of strand 1 on the slide; dsDNA, one strand shown
# In short: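 COS-7 cells were transiently transfected by CaPO4 with an expression vector for a human HNF4α isoform, and nuclear extracts were prepared from them. The extracts were applied to a custom Agilent SurePrint G3 4x180k array of double-stranded ~60-nt oligonucleotides, with ~44,000 test sequences spotted in quadruplicate. An Agilent G2565CA scanner imaged bound HNF4α at 2-µm resolution. Binding signal is the background-corrected, normalized gProcessedSignal from Agilent software.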
row,Sequence,binding signal
1,TGCAGTATGCCCCCCCACCCCACACACACAGCCTAGGGAGATTAGAGTATCGGTCGA,6.7 log2 normalized intensity
2,TTCTTCTGGTTCTGCAAGGCAACTGACCTTGCCTAGGGAGATTAGAGTATCGGTCGA,3.64 log2 normalized intensity
3,GTCTGCTGCCCAGACACACAATATTATGTTGCCTAGGGAGATTAGAGTATCGGTCGA,-0.79 log2 normalized intensity
4,CAGAGGCTTCCTCTTTGGTGCAAAGGTCAGGCCTAGGGAGATTAGAGTATCGGTCGA,6.86 log2 normalized intensity
5,GTGACCTTTGCTCCAGTTCCCAATAAGTTGGCCTAGGGAGATTAGAGTATCGGTCGA,4.19 log2 normalized intensity
6,ACCACCTTCCCCCATCCCCAACAAAGCTCTGCCTAGGGAGATTAGAGTATCGGTCGA,4.7 log2 normalized intensity
7,AATCAACCTTTGATCGTTTGCATGCAGGGCGCCTAGGGAGATTAGAGTATCGGTCGA,3.25 log2 normalized intensity
8,AGCTGGGCCTGTGCTGGGGACAAAAGCTGAGCCTAGGGAGATTAGAGTATCGGTCGA,-0.959 log2 normalized intensity
9,GAACAGCAAGACTTTGGCCCTGCAGACTTTGCCTAGGGAGATTAGAGTATCGGTCGA,2.09 log2 normalized intensity
10,CGACCTCCCCGTCACCCTCCCCGCCACCCCGCCTAGGGAGATTAGAGTATCGGTCGA,6.67 log2 normalized intensity
11,AGAAAACACAGAGATCTGATCAAAGGTCATGCCTAGGGAGATTAGAGTATCGGTCGA,5.9 log2 normalized intensity
12,AGGGCAAAGGTCACCAGCTAAGCTGTTACTGCCTAGGGAGATTAGAGTATCGGTCGA,5.12 log2 normalized intensity
13,CTGTACACTTACAAGTGTACAAAGGTCACTGCCTAGGGAGATTAGAGTATCGGTCGA,7.61 log2 normalized intensity
14,CCCTCCCTAAATCCAGAGGTATTTGGCCCAGCCTAGGGAGATTAGAGTATCGGTCGA,1.59 log2 normalized intensity
15,AGTTTGACTCCAAAGGGCTGGAGACTGAGTGCCTAGGGAGATTAGAGTATCGGTCGA,-0.509 log2 normalized intensity
16,CTGCCAAAGCTCACAGATGTGGAATGAAACGCCTAGGGAGATTAGAGTATCGGTCGA,-0.0699 log2 normalized intensity
17,ATTCCAAGAAGAGCCAATAGTACACATCAAGCCTAGGGAGATTAGAGTATCGGTCGA,-0.572 log2 normalized intensity
18,GCTCAGCTGGTTGCCCCTTTGACCCTCGGGGCCTAGGGAGATTAGAGTATCGGTCGA,6.11 log2 normalized intensity
19,TCAGGACTCTAACTGGCTTTAAGAGGAATGGCCTAGGGAGATTAGAGTATCGGTCGA,-0.943 log2 normalized intensity
20,ACTTTGCCTTTTGGCTAAAGTCCAAATTCCGCCTAGGGAGATTAGAGTATCGGTCGA,5.14 log2 normalized intensity
21,ATGGAGCTGGAGGGCAAAGGTCAGAGGCTGGCCTAGGGAGATTAGAGTATCGGTCGA,6.39 log2 normalized intensity
22,TCCTGATCCCTGAGGTCGGGGCCTGGTCTGGCCTAGGGAGATTAGAGTATCGGTCGA,0.683 log2 normalized intensity
23,TCCCTCATTAGTAACTCCAGAGATAAGATAGCCTAGGGAGATTAGAGTATCGGTCGA,0.0683 log2 normalized intensity
24,TAGGTTTGTGAGTCCAAAGGTCAGCCGGGGGCCTAGGGAGATTAGAGTATCGGTCGA,7.74 log2 normalized intensity

row,Sequence,binding signal
1,GAGACAGCTCCACAGCTGGACTTTGGCTGCGCCTAGGGAGATTAGAGTATCGGTCGA,5.41 log2 normalized intensity
2,CCCTACTGTACCCTATGCACCCCACAGTGCGCCTAGGGAGATTAGAGTATCGGTCGA,2.11 log2 normalized intensity
3,CACAGCTCGACCTTTGACCTTCGGCTTCCCGCCTAGGGAGATTAGAGTATCGGTCGA,8.84 log2 normalized intensity
4,CTTGGACTTTAACCTTTAGATTACTAGGAAGCCTAGGGAGATTAGAGTATCGGTCGA,6.18 log2 normalized intensity
5,AGGGGCTGCTGGGAGTTGTAGTTTTTTGGGGCCTAGGGAGATTAGAGTATCGGTCGA,1.54 log2 normalized intensity
6,CACAGGTAAACATTTGCCTTTAGGGCCCCCGCCTAGGGAGATTAGAGTATCGGTCGA,2.56 log2 normalized intensity
7,TGCCCTTTGCCCTCACTGGTAGAAGGCAGCGCCTAGGGAGATTAGAGTATCGGTCGA,4.58 log2 normalized intensity
8,CTTCTGTTCAGGAGTTGTCTGTCCAGTTCAGCCTAGGGAGATTAGAGTATCGGTCGA,1.56 log2 normalized intensity
9,TCCAAAATACGACCTTTGGACAGGGTGACGGCCTAGGGAGATTAGAGTATCGGTCGA,6.8 log2 normalized intensity
10,TGTTTCCAATAGGTTTGATTTCAGCATGTTGCCTAGGGAGATTAGAGTATCGGTCGA,1.59 log2 normalized intensity
11,ACTTCTGTCTCCAGAAATCAACCTTTGATCGCCTAGGGAGATTAGAGTATCGGTCGA,7.84 log2 normalized intensity
12,CTTTTGGTATGCAAGGCATGGTGCTTCGCAGCCTAGGGAGATTAGAGTATCGGTCGA,1.26 log2 normalized intensity
13,GCCACCCATCAGTGGACTTTGACCTTGTTTGCCTAGGGAGATTAGAGTATCGGTCGA,10.6 log2 normalized intensity
14,TTCTGTTCAATGGTGCTTTTGATATTGTTGGCCTAGGGAGATTAGAGTATCGGTCGA,2.06 log2 normalized intensity
15,GCCACATTCCCCGACTCCTGGGTGTGAGATGCCTAGGGAGATTAGAGTATCGGTCGA,0.517 log2 normalized intensity
16,TTTTTGGCCTTTACCCCTTGAGTTTGAACTGCCTAGGGAGATTAGAGTATCGGTCGA,3.59 log2 normalized intensity
17,GAACAGGTCAAAGGTCAGTTTCTTTAAGACGCCTAGGGAGATTAGAGTATCGGTCGA,7.04 log2 normalized intensity
18,AGATAGTGACGGAGGTGACCTTTGGTTGTCGCCTAGGGAGATTAGAGTATCGGTCGA,5.52 log2 normalized intensity
19,TGGTTAGGTATTTTAAGTCACCAGATGAGAGCCTAGGGAGATTAGAGTATCGGTCGA,0.217 log2 normalized intensity
20,ATACGATAATGTCAAACATCTTATATCAACGCCTAGGGAGATTAGAGTATCGGTCGA,0.675 log2 normalized intensity
21,CCTTTGGTCTAAACCTACTTAGATCAAGATGCCTAGGGAGATTAGAGTATCGGTCGA,-0.394 log2 normalized intensity
22,CCTGTACCTAGAATTCTTTCACTCCCTTTTGCCTAGGGAGATTAGAGTATCGGTCGA,1.12 log2 normalized intensity
23,TCCACAGTCAAGGCCAAAGGTTAAAAATAAGCCTAGGGAGATTAGAGTATCGGTCGA,3.7 log2 normalized intensity
